Results as given in PubChem BioAssay (EPA / NIEHS).
Values joined by “and” are separate entries in the source; they are usually repeats but may differ in a detail not shown here. Equal entries are not always repeated. Some structures have more than one record in an assay (separate samples or runs), and their calls can disagree. Active and inactive are the calls of the source. How the source made its calls: active means hit-call score of the fitted dose curve at least 0.9, where 1 is the maximum; inactive means score below 0.9.

test system: not listed separately; assay: ATG_NRF2_ARE_CIS: Attagene CIS-FACTORIAL HepG2 Assay for human Nuclear Factor Erythroid 2 Related Factor 2 (NFR2) response to Antioxidant Response Elements (ARE) (AID 2282992); settings: HepG2 Attagene ARE/NRF2 reporter, transcription factor activity; actives raise or lower the signal;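 on AC50: reporter mRNA level measured by RT-PCR and capillary electrophoresis fluorescence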
Outline: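 Fluorescence intensity of reporter-specific cDNA fragments, separated by capillary electrophoresis, reflects mRNA induction in transfected HepG2 cells at 24 h. Activity is fitted bidirectionally, DMSO serving as baseline.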

Structure (SMILES)	AC50	outcome
CC(=O)O[C@]1(C(C)=O)CC[C@H]2[C@@H]3C=C(Cl)C4=CC(=O)[C@@H]5C[C@@H]5[C@]4(C)[C@H]3CC[C@@]21C	48.4 µM (active) [middle of 4 runs]	inactive
Nc1nc(Cl)nc2c1ncn2[C@H]1C[C@H](O)[C@@H](CO)O1	–	inactive
Oc1ccc(O)cc1	16.6 µM (active)	–
O=C1CCCCC1	–	inactive

test system: not listed separately; assay: ATG_Oct_MLP_CIS: Attagene CIS-FACTORIAL HepG2 Assay for human Octamer-Binding Transcription Factor (Oct) (AID 2282993); settings: HepG2 Attagene cis-factorial Oct reporter, mRNA; actives raise or lower the signal
Outline: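 Transfected HepG2 cells, 24 h treatment. Reporter mRNA quantified by RT-PCR–capillary electrophoresis; bidirectional fitting against DMSO.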

Structure (SMILES)	outcome	AC50
CCCCCCCC(=O)OC	inactive	–
CN(C)CCCN(C)CCCN(C)C	inactive	–
CCCCC(CC)COP(=O)(OCC(CC)CCCC)OCC(CC)CCCC (centres undefined)	inactive	–
CCC(C)N(C)C(=O)c1cc2ccccc2c(-c2ccccc2Cl)n1 (centres undefined)	–	37 µM (active)
O=C(O)c1cccnc1	inactive	–
CN(C)CCCN1c2ccccc2Sc2ccc(Cl)cc21	–	11.1 µM (active)
CCCCCCCCCCCCCCCCO	inactive	–
CCOCCOCCO	inactive	–
C=CCc1ccc(OC)c(OC)c1	inactive	–
CC1(C)C(=O)NC(=O)N1CO	inactive	–
COC(=O)CCCC(=O)OC	inactive	–
CCCCC(CC)CO (centres undefined)	inactive	–
CO[C@@H]1COCC[C@@H]1N[C@@H]1CC[C@@](C(=O)N2CCc3ncc(C(F)(F)F)cc3C2)(C(C)C)C1	inactive	–
CC(=O)OC1CC(C)OC(C)O1 (centres undefined)	inactive	–
N[C@@H](Cc1c[nH]c2ccccc12)C(=O)O	inactive	–
Cc1ccc(C(C)(C)C)c(O)c1	–	144 µM (active)
c1ccc2occc2c1	inactive	–
Cc1occc(=O)c1O	inactive	–
CN(C)C(=O)NC1(c2ccccc2)CCN(CCC[C@]2(c3ccc(Cl)c(Cl)c3)CCCN(C(=O)c3ccccc3)C2)CC1	–	4.31 µM (active)
CC(=O)S[C@H](C(=O)N[C@H]1Cc2ccccc2[C@H]2CCC[C@@H](C(=O)O)N2C1=O)C(C)C	inactive	–
COC(=O)CCC(=O)OC	inactive	–
CCCCCCC(C=O)=Cc1ccccc1	inactive	159 µM (active)
NC=O	inactive	–
CCCCOC(=O)CCCCC(=O)OCCCC	inactive	–
CC(=O)O[C@]1(C(C)=O)CC[C@H]2[C@@H]3C=C(Cl)C4=CC(=O)[C@@H]5C[C@@H]5[C@]4(C)[C@H]3CC[C@@]21C	inactive	73.6 µM (active) and 64.9 µM (active) and 45.3 µM (active)
Nc1nc(Cl)nc2c1ncn2[C@H]1C[C@H](O)[C@@H](CO)O1	inactive	–
Oc1ccc(O)cc1	inactive	–
CCN(CC)CCOc1ccc(C(=C(Cl)c2ccccc2)c2ccccc2)cc1	inactive	7.1 µM (active)
O=C1CCCCC1	inactive	–

biological target: Cellular tumor antigen p53 (Homo sapiens) (UniProt P04637); assay: ATG_p53_CIS: Attagene CIS-FACTORIAL HepG2 Assay for human p53 Transcription Factor (AID 2282994); settings: HepG2 p53 cis-element reporter, Attagene mRNA; actives raise or lower the signal
Sequence (P04637 whole entry, looked up): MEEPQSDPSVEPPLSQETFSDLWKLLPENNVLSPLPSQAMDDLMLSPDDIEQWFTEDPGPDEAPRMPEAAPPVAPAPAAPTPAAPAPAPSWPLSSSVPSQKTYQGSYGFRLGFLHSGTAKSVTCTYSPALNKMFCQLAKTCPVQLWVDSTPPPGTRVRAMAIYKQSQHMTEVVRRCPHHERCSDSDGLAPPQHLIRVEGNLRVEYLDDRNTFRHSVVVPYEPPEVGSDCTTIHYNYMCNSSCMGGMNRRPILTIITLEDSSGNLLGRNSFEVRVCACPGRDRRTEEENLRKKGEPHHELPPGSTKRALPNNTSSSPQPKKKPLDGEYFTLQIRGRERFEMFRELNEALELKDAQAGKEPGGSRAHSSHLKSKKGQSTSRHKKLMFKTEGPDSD
Outline: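 Transiently transfected HepG2 (multiple cis reporter transcription units); exposure 24 h; reporter RNA via RT-PCR, 6-FAM extension, 2 h HpaI digest at 37 C, CE detection; DMSO baseline.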

Structure (SMILES)	outcome	AC50
CCCCCCCC(=O)OC	inactive	–
CN(C)CCCN(C)CCCN(C)C	inactive	–
CCCCC(CC)COP(=O)(OCC(CC)CCCC)OCC(CC)CCCC (centres undefined)	inactive	–
CCC(C)N(C)C(=O)c1cc2ccccc2c(-c2ccccc2Cl)n1 (centres undefined)	–	27.3 µM (active)
CN(C)CCCN1c2ccccc2Sc2ccc(Cl)cc21	–	6.92 µM (active)
CCOCCOCCO	inactive	–
C=CCc1ccc(OC)c(OC)c1	inactive	–
CC1(C)C(=O)NC(=O)N1CO	inactive	–
COC(=O)CCCC(=O)OC	inactive	–
CCCCC(CC)CO (centres undefined)	inactive	–
CO[C@@H]1COCC[C@@H]1N[C@@H]1CC[C@@](C(=O)N2CCc3ncc(C(F)(F)F)cc3C2)(C(C)C)C1	inactive	–
Cc1ccc(C(C)(C)C)c(O)c1	–	182 µM (active)
c1ccc2occc2c1	inactive	–
CN(C)C(=O)NC1(c2ccccc2)CCN(CCC[C@]2(c3ccc(Cl)c(Cl)c3)CCCN(C(=O)c3ccccc3)C2)CC1	inactive	–
CC(=O)S[C@H](C(=O)N[C@H]1Cc2ccccc2[C@H]2CCC[C@@H](C(=O)O)N2C1=O)C(C)C	inactive	–
COC(=O)CCC(=O)OC	inactive	–
Nc1nc(Cl)nc2c1ncn2[C@H]1C[C@H](O)[C@@H](CO)O1	inactive	–
Oc1ccc(O)cc1	inactive	–

read-out: not listed separately; assay: BSK_3C_TissueFactor: BioMAP Diversity Plus: 3C Assay for Tissue Factor Biomarker Activity (AID 2282997); settings: BioMAP 3C HUVEC, tissue factor biomarker readout; actives raise or lower the signal
Outline: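 Cells used were primary human umbilical vein endothelial cells. They were dosed with chemical, and after 24 h Tissue Factor was quantified by ELISA. Curves were fitted bidirectionally with DMSO as baseline.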

Structure (SMILES)	outcome	AC50
CCCCCCCC(=O)OC	inactive	–
CN(C)CCCN(C)CCCN(C)C	inactive	–
CCCCC(CC)COP(=O)(OCC(CC)CCCC)OCC(CC)CCCC (centres undefined)	inactive	–
CCC(C)N(C)C(=O)c1cc2ccccc2c(-c2ccccc2Cl)n1 (centres undefined)	inactive	–
O=C(O)c1cccnc1	inactive	–
CN(C)CCCN1c2ccccc2Sc2ccc(Cl)cc21	–	5.43 µM (active)
CCCCCCCCCCCCCCCCO	inactive	–
CCOCCOCCO	inactive	–
C=CCc1ccc(OC)c(OC)c1	inactive	–
CC1(C)C(=O)NC(=O)N1CO	inactive	–
COC(=O)CCCC(=O)OC	inactive	–
CCCCC(CC)CO (centres undefined)	inactive	–
CO[C@@H]1COCC[C@@H]1N[C@@H]1CC[C@@](C(=O)N2CCc3ncc(C(F)(F)F)cc3C2)(C(C)C)C1	inactive	–
CC(=O)OC1CC(C)OC(C)O1 (centres undefined)	inactive	–
N[C@@H](Cc1c[nH]c2ccccc12)C(=O)O	inactive	–
Cc1ccc(C(C)(C)C)c(O)c1	–	27.6 µM (active)
c1ccc2occc2c1	inactive	–
Cc1occc(=O)c1O	inactive	–
CN(C)C(=O)NC1(c2ccccc2)CCN(CCC[C@]2(c3ccc(Cl)c(Cl)c3)CCCN(C(=O)c3ccccc3)C2)CC1	–	4.37 µM (active)
CC(=O)S[C@H](C(=O)N[C@H]1Cc2ccccc2[C@H]2CCC[C@@H](C(=O)O)N2C1=O)C(C)C	inactive	–
COC(=O)CCC(=O)OC	inactive	–
CCCCCCC(C=O)=Cc1ccccc1	–	27.4 µM (active)
NC=O	inactive	–
CCCCOC(=O)CCCCC(=O)OCCCC	inactive	–
CC(=O)O[C@]1(C(C)=O)CC[C@H]2[C@@H]3C=C(Cl)C4=CC(=O)[C@@H]5C[C@@H]5[C@]4(C)[C@H]3CC[C@@]21C	inactive	–
Nc1nc(Cl)nc2c1ncn2[C@H]1C[C@H](O)[C@@H](CO)O1	–	0.494 µM (active)
Oc1ccc(O)cc1	inactive	–
CCN(CC)CCOc1ccc(C(=C(Cl)c2ccccc2)c2ccccc2)cc1	–	13.5 µM (active)
O=C1CCCCC1	inactive	–
